Measurements published in PubChem BioAssay (Tox21).
“And” between values parts separate entries of the source, which are not always exact repeats. Equal entries are not always repeated. Inconclusive results are not listed. Unmarked numbers belong to inactive results. The source made the active and inactive calls. Calls come from the whole dose curve; as a rule, active = well fitted cell-killing curve with a large enough effect in the repeat runs; inconclusive = weak or mixed curves, or effect the other way; inactive = flat fitted curve, though single readings scatter.

assay: cAMP Responsive Elements (CRE) small molecule antagonists, cell-based qHTS assay: qHTS cell viability counter screen (AID 2060913); settings: CRE-bla HEK293T viability, CellTiter-Glo luminescence, 5 h; series mostly up to 92.4 µM; viability change, negative = cytotoxic: at the top concentration; note: nearly all actives have a fitted effect of over 40% in size
Procedure, shortened: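 Viability of NKH477-stimulated (0.25 uM final) CRE-bla HEK293T cells is measured by CellTiter-Glo luminescence following 3 hrs compound exposure at 37 C.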
% is set by controls: 0 for no effect and ±100 for the full control effect; potency is the fitted concentration of half-maximal effect.

SMILES | viability change, negative = cytotoxic | Potency
CCCC(=O)Nc1ccc(O)c(C(C)=O)c1 | 7.94% [at 42.5 µM] | –
C[C@H](CCC(=O)NCC(=O)O)[C@H]1CC[C@H]2[C@@H]3[C@H](O)C[C@@H]4C[C@H](O)CC[C@]4(C)[C@H]3C[C@H](O)[C@]12C | 3.87% | –
CCCCCN(CCCCC)C(=O)C(CCC(=O)O)NC(=O)c1ccc(Cl)c(Cl)c1 (stereo not given) | -0.367% [at 42.5 µM] | –
Cc1cccc(O)c1C | – | inactive
NS(=O)(=O)c1ccc(Cl)c(S(N)(=O)=O)c1 | 2.95% [at 42.5 µM] | –
CCCCCCCCCCCCN(CCO)CCO | – | 60.9 µM (active)
COc1ccc2c(c1)c(CC(=O)O)c(C)n2C(=O)c1ccc(Cl)cc1 | – | inactive
O=C1CCCN1C1CCCCC1 | -2.72% | –
O=C1CCc2cc(OCCCCc3nnnn3C3CCCCC3)ccc2N1 | -1.87% [at 42.5 µM] | –
Cc1ccc(N)c([N+](=O)[O-])c1 | – | inactive
CCOc1ccc2ccccc2c1C(=O)N[C@@H]1C(=O)N2[C@@H]1SC(C)(C)[C@@H]2C(=O)O | 1.78% [at 42.5 µM] | –
NCCCCCCNCCCCCCN | 6.21% | –
C[C@H]1COc2c(C3(N)CC3)c(F)cc3c(=O)c(C(=O)O)cn1c23 | 5.59% [at 42.5 µM] | –
CC1(C)CC(OC(=O)CCCCCCCCC(=O)OC2CC(C)(C)NC(C)(C)C2)CC(C)(C)N1 | -1.62% [at 18.9 µM] | –
O=C(O)c1ccc(Cl)cc1Cl | 12% | –
CN1CC(=O)N2[C@H](c3ccc4c(c3)OCO4)c3[nH]c4ccccc4c3C[C@@H]2C1=O | 5.72% [at 42.5 µM] | –
CCN(CC)CC(=O)Nc1c(C)cccc1C(=O)OC | -3.18% [at 42.5 µM] | –
CCOC(=O)c1c(N)sc2c1CCN(Cc1ccccc1)C2 | -2.11% [at 42.5 µM] | –
O=C(O)c1cc(-c2ccc(F)cc2F)ccc1O | 3.43% [at 42.5 µM] | –
COc1cc(C(C)C)c2c(c1)S(=O)(=O)N(COc1cc(=O)n3cccc(OCCN4CCCCC4)c3n1)C2=O | -2.74% [at 18.9 µM] | –

SMILES | viability change, negative = cytotoxic | Potency
CCCCN=C(N)N=C(N)N | 3.57% [at 42.5 µM] | –
CCn1c2ccccc2c2ccccc21 | -5.35% | –
C[Si]1(C)O[Si](C)(C)O[Si](C)(C)O[Si](C)(C)O[Si](C)(C)O1 | 2.92% | –
CC(O)Cn1cnc2c1c(=O)n(C)c(=O)n2C (stereo not given) | 1.17% [at 42.5 µM] | –
CC(C)(CCl)c1ccccc1 | 2.07% | –
NCCc1ccc(O)c(O)c1 | – | inactive
O=C1CCCC(=O)C1 | 5.3% | –
Cc1c(C(=O)NCCO)[n+](=O)c2ccccc2n1[O-] | 0.313% [at 42.5 µM] | –
CC1=CCC(C(C)(C)O)CC1 (stereo not given) | – | inactive
Cc1cc(C(C)(C)C)c(O)c(C(C)(C)C)c1 | – | inactive
CN(C)c1ccc(C(=C2C=CC(=[N+](C)C)C=C2)c2ccc(N(C)C)cc2)cc1 | – | 30.5 µM (active) and 61.1 µM (active) and 29.8 µM (active)
Cc1ccc(S(=O)(=O)NCl)cc1 | – | inactive
C=C(C)C(=O)OCCCCCCCC(C)C | 16.3% | –
O=[N+]([O-])c1ccc(Cl)cc1Cl | 5.73% | –
CCCCCCC[N+](CC)(CC)CCCCc1ccc(Cl)cc1 | -14.9% [at 42.5 µM] | –
CN1C(C(=O)Nc2ccccn2)=C(O)c2sccc2S1(=O)=O | -3.15% [at 42.5 µM] | –
CCCCCC1CCCC(=O)O1 (stereo not given) | -2.52% | –
CC(C)Cc1ccc(C(C)C(=O)OCc2ccccn2)cc1 (stereo not given) | -16.4% [at 42.5 µM] | –
CCCCCCCCCCCCCCCCCCOS(=O)(=O)O | -3.52% | –
O=C1c2ccccc2C(=O)C1c1ccc2ccccc2n1 | 10.6% [at 42.5 µM] | –
